High-throughput results: PubChem, National Center for Advancing Translational Sciences (NCATS)
Pf growth 96h = Primary qHTS for delayed death inhibitors of the malarial parasite plastid, 96 hour incubation. 320,000 tested, 6.9% active. Potency, µM (top dose mostly 28.7 µM), most hits filed as inhibitors. P. falciparum luciferase reporter growth, 96 h
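Two parasite generations (96 h, 37 C, 5% CO2) of compound exposure in infected erythrocytes (0.05% parasitemia, 2% hematocrit). Luciferase-reporter P. falciparum; decreased luminescence indicates inhibited growth, aimed at apicoplast-acting delayed death.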
Shiga inhibitor = A qHTS for Small Molecule Inhibitors of Shiga Toxin | 290,000 tested, 9.2% active | inhibition, % at 38.7 µM | Vero cells, Shiga toxin protein synthesis inhibition reporter; in the data active means inhibition mostly above about 28%, no sharp cut-off; inactive means mostly below about 43%
CHX counter = Cycloheximide Counterscreen for Small Molecule Inhibitors of Shiga Toxin | cell reporter, cycloheximide protein synthesis inhibition counterscreen | max response, % | 300,000 tested, 12% active; in the data active means max response mostly above about 13%, no sharp cut-off; inactive means mostly below about 14%; further: read at 38.3 µM for the half of the compounds with a filed dose
Pf growth 48h = Primary qHTS for delayed death inhibitors of the malarial parasite plastid, 48 hour incubation; P. falciparum luciferase growth in erythrocytes, 48 h; Potency, µM (doses to about 28.7 µM), usual class: inhibitors; 310,000 tested, 5.9% active
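Here the parasites carry a stable luciferase gene and grow inside erythrocytes in Albumax-based RPMI medium with compound for one erythrocytic cycle. Activity is scored as loss of luminescent signal.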
NS1 function inh = qHTS Assay for Inhibitors of Influenza NS1 Protein Function; AID 2326, 2010; Potency, µM (series often up to 46.1 µM); 270,000 tested, 0.4% active; calls by dose curve; further: actives are rising curves; nearly all actives have a fitted effect of over 50% in size
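In this qHTS, NS1 from influenza A is expressed in budding yeast, where it slows growth. Cells are switched from glucose to 2% galactose medium (pH 6.0, -URA), treated with compound, and growth recovery is read at OD600.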
Numbers stand for hits; - = inactive; ? = inconclusive; . = no result given; + = active, no number; [ ] = dose if it differs, or a comment. Hits are enriched below; roughly 21% of the tested compounds scored in any of these assays. Unless noted, the call rests on the fitted dose curve; in most records, active means well fitted inhibition curve with a large enough effect; inconclusive means small, poorly fitted or top-dose-only effect, or another doubt; inactive means no such curve, though single readings can be large or run the other way.

SMILES | Pf growth 96h | Shiga inhibitor | CHX counter | Pf growth 48h | NS1 function inh
Cc1ccc2nc(SCC(=O)Nc3ccc4sc(C)nc4c3)c(C#N)cc2c1 | ? | - | - | ? | -
CN[C@H](C)CCC=C(C)C | ? | . | . | 0.15µM | .
CCOc1cc(OCC)cc(C(=O)NCCCN2CCOCC2)c1 | - | - | - | - | .
CC(=O)Nc1ccc(S(=O)(=O)NCCC(=O)OCC(=O)NNC(=O)c2ccccc2)cc1 | - | . | . | - | .
COc1ccccc1OCCCn1cc(C(=O)C2CC2)c2ccccc21 | ? | - | - | 12µM | -
COc1ccc(CN2CCOCCOCCOCCOCCOCC2)cc1 | - | - | - | - | -
O=c1c2ccccc2nc(C[n+]2ccccc2)n1-c1cccc(C(F)(F)F)c1 | 12µM | - | - | - | -
CCN1CCCc2cc(CN(CCN3CCOCC3)C(=S)Nc3ccc(OC)cc3)ccc21 | 5.9µM | - | - | - | .
Oc1ccccc1N1CCN(CC(O)COC2CCCc3ccccc32)CC1 (centres undefined) | ? | - | - | 9.3µM | -
Cc1ccc(-c2nnc(SCC(=O)Nc3ccc4c(c3)OCCO4)n2N)cc1 | 10µM | - | - | - | -
N#C/C(=C\c1ccccc1)C(=O)N(c1ccccn1)C1CCCCC1 | ? | - | - | - | -
CCOC(=O)N1CCC(=NNc2nc3ccccc3s2)CC1 | ? | 76.6 | 71.4 | - | -
COc1ccc(-c2csc(NNC3=NCCCCC3)n2)cc1 | - | 26.1 | 29.5 | 11.7µM | .
COc1cc(/C=N/NC(=O)COc2cccc(F)c2)ccc1OS(=O)(=O)c1ccc(C)cc1 | 8.3µM | - | - | ? | ?
CCCn1c2ccccc2c2nc3ccccc3nc21 | . | - | 18.6 | ? | -
CC(=O)Nc1ccc(NC(=O)C2C3C=CC(C3)C2C(=O)O)cc1 (centres undefined) | 1.7µM | - | - | - | -
O=C(Nc1ccccc1OC(F)F)c1cc2c(s1)CCC2 | - | 43.3 | 39.9 | - | -
O=C(CSc1nc(O)cc(=O)n1-c1ccccc1)Nc1nc2ccccc2s1 | - | - | - | - | -
Cc1ccc2nc(N/N=C\c3ccc([N+](=O)[O-])o3)nc(-c3ccccc3)c2c1 | ? | - | - | . | -
CCOC(=O)CNC(=O)c1cnn2cccnc12 | ? | - | 41.7 | - | -
Cc1ncc2c(n1)-c1cc(F)ccc1SC2 | - | - | - | . | -
O=C1CCCC/C1=N\Nc1ccc(OCc2ccccc2)cc1 | - | 56 | 21 | - | -
COc1ccc(/C=C(\C#N)C(=O)Nc2ccc3[nH]c(=O)[nH]c3c2)cc1 | ? | - | - | - | -
CC(C)(Cc1ccc(O)cc1)NC(=O)c1ccccc1 | - | - | - | - | -
O=C(CSc1nnc(Cc2ccccc2)n1C1CCCCC1)N1CCOCC1 | ? | - | 16 | - | -
SMILES | Pf growth 96h | Shiga inhibitor | CHX counter | Pf growth 48h | NS1 function inh
CC(NC(=O)c1ccco1)C(c1cccs1)N1CCN(c2ccccc2)CC1 (centres undefined) | 13.1µM | - | - | 11.7µM | -
COc1ccc(NC(=O)c2cc3sccc3n2Cc2ccc(F)cc2)cc1OC | - | - | 24.8 | ? | -
OCC[N+]12CCC(CC1)C(C(O)(c1ccccc1)c1ccccc1)C2 (centres undefined) | - | - | - | ? | -
S=C(NCCCc1ccccc1)NC1CCCCC1 | - | 71 | 47 | ? | -
N#CCCN(C(=O)COC(=O)c1cc(S(=O)(=O)N2CCOCC2)ccc1Cl)c1ccc(F)cc1 | - | . | . | - | .
COC(=O)C1=C(c2cccc(Cl)c2)C[C@@H]2CC[C@H]1N2C(=O)NCC1CC1 | - | . | . | ? | .
CC(C)(C)n1ncc2c(=O)n(CC(=O)NCCc3ccccc3)cnc21 | - | 61 | 21 | - | -
Cc1ccc(CCNC(=O)C2CCC(CNc3c(N4CCCC4)c(=O)c3=O)CC2)cc1 (centres undefined) | ? | - | - | . | -
O=C(c1cccs1)N1CCc2ccccc21 | - | 70.2 | 53.7 | - | -
Cc1cccc(N2CN=C3SCC(=O)N3C2)c1 | - | - | - | - | -
Cc1c(NC(=O)CSCc2ccco2)c(=O)n(-c2ccccc2)n1C | - | - | - | - | -
COC(=O)C1CCN(C(=O)Cc2ccc(Br)cc2)CC1 | - | 66.0 | 28.2 | - | -
O=C(Nn1c(SCc2ccccc2F)nc2ccsc2c1=O)c1ccccc1 | 6.6µM | - | - | - | -
CC(C)c1ccccc1NC(=O)COC(=O)c1c2c(nc3ccccc13)CCN(Cc1ccccc1)C2 | 13.1µM | - | - | 8.28µM | -
Cc1ccc(NC(=O)CCNS(=O)(=O)c2ccc3c(c2)CCC(=O)N3)cc1 | ? | - | - | - | -
COC(=O)c1ccc(/C=C/c2nc3ccccc3c(=O)[nH]2)cc1 | - | 51 | - | - | -
CCOC(=O)N1CCN(S(=O)(=O)c2ccc(C(=O)Nc3nc4ccccc4s3)cc2)CC1 | - | - | - | ? | -
Cc1cc(=O)c(C(=O)O)nn1-c1ccccc1F | - | - | - | - | -
CN(C)CCN(C(=O)c1ccc(Br)s1)c1nc2cc3c(cc2s1)OCCO3 | - | 68 | 44 | - | .
CCOC(=O)c1[nH]c(C)c(C(=O)c2ccc(C)cc2)c1C | - | - | - | . | -
O=C(Nc1nc2c(s1)CCCC2)c1nn(Cc2ccccc2)c(=O)c2ccccc12 | ? | - | - | ? | -
O=[N+]([O-])c1ccc(-c2ccc(/C=N/Nc3nc(N4CCCC4)nc(N4CCCC4)n3)o2)cc1 | ? | - | - | ? | .
S=C(NCCc1ccccn1)NC1CCCCC1 | - | 27 | 42 | - | -
CCOC(=O)c1cc(C#N)c(Oc2ccccc2OC)nc1-c1ccccc1 | ? | - | - | ? | -
CCOC(=O)C1CCN(CC(O)COCc2ccc3c(c2)OCO3)CC1 (centres undefined) | - | - | - | - | .
SMILES | Pf growth 96h | Shiga inhibitor | CHX counter | Pf growth 48h | NS1 function inh
COC(=O)c1[nH]c2cc(OC)ccc2c1NC(=O)CCN1CCN(c2ccccc2)CC1 | . | - | - | - | -
COC(=O)c1cc(S(=O)(=O)NCC2CCN(Cc3ccccc3F)CC2)c[nH]1 | - | - | - | - | -
Cc1ccc(C(=O)c2c[nH]cc2-c2ccccc2)cc1 | - | - | 17 | - | -
Oc1ccc(Cl)cc1C=Nc1ccccc1Br | - | - | - | - | -
CC(CNc1nc2ccc(Cl)cc2n2cnnc12)c1ccccc1 (centres undefined) | ? | - | - | ? | -
COc1ccc(OCC(=O)NC2CCCCCCC2)cc1 | - | 42 | 27 | - | -
O=C(Nc1ccc(N2CCCC2)c(Cl)c1)c1ccc([N+](=O)[O-])cc1 | - | - | - | ? | -
CCc1cc(C(=O)c2ccccc2)c(N)s1 | ? | - | - | - | -
CC1(C)Cc2c(cnn2-c2cccc(F)c2)C(NC(=O)CCc2cnccn2)C1 (centres undefined) | - | - | 41.0 | - | -
CCOC(=O)N1CCN(C(=O)CSc2ccc3nnc(CCNC(=O)c4ccc(OC)cc4)n3n2)CC1 | - | - | - | - | .
